Values without a mark were called inactive. Active and inactive are the calls of the source. The rule behind the calls is not given here.
Target: L-lactate dehydrogenase (Plasmodium falciparum (isolate CDC / Honduras)) (UniProt Q27743)
Assay: PfLDH activity inhibition – cell lysate, 3D7 strain, counter-screen for P. falciparum growth inhibition project (AID 2304);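 note: 0% = vehicle and 100% = reference inhibitor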
Details: P. falciparum 3D7 crude extract, LDH APAD/NBT absorbance; at 2 µM; hits give high values

Chain of L-lactate dehydrogenase (Plasmodium falciparum (isolate CDC / Honduras)) (Q27743 whole entry, looked up): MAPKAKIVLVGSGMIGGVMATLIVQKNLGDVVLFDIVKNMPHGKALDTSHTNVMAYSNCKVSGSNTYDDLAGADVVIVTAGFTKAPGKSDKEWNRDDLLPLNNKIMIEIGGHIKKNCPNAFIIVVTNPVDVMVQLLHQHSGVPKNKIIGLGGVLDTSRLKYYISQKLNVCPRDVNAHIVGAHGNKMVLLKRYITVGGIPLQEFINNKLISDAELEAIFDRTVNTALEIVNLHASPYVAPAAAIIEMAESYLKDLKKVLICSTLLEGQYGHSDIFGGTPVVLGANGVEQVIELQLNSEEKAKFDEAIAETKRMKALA

**Q.** Which inhibition does the source give for `COc1ccccc1C1CCN(C2CCC(NC(=O)/C=C/c3cc(F)cc(C(F)(F)F)c3)CC2)CC1` (stereo not given) here?
**A.** -1%

**Q.** Which inhibition does the source give for `Cc1ccc(Nc2nccc(NCC(O)c3cccc(F)c3)n2)cc1` (stereo not given) here?
**A.** -7%

**Q.** For `Cc1cccc2[nH]c(-c3ccc(-c4cccc(CN5CCN(c6ccc(C#N)cn6)CC5)c4)s3)nc12`, which inhibition is on record?
**A.** 2%

**Q.** With `Cc1ccc(NC(=O)NC2CCN(CCCCCNC(=O)/C=C/c3ccc(Cl)c(Cl)c3)CC2)cc1` as the compound, how does the inhibition read?
**A.** -2%

**Q.** Which inhibition does the source give for `NC(=Nc1nc(-c2ccccn2)cc2ccccc12)c1cccc(Cl)c1` here?
**A.** 0%

**Q.** Which inhibition does the source give for `CCC1CN2CCc3c([nH]c4ccccc34)C2CC1CC1=NCCc2c1[nH]c1ccc(OC)cc21` (stereo not given) here?
**A.** 1%

**Q.** For `Cn1c(N)c(C(=O)CSc2nnc(-c3cccs3)n2Cc2ccccc2)c(=O)n(C)c1=O`, which inhibition is on record?
**A.** -3%

**Q.** With `Cc1cc(NC(=O)c2coc3cc(F)c(N4C[C@@H](C)N(C)[C@@H](C)C4)cc23)cnc1-c1ccc(C#N)cc1` as the compound, how does the inhibition read?
**A.** -3%

**Q.** Which inhibition does the source give for `N#Cc1cccc(C(=O)Nc2ccc(-c3nc4ccccc4[nH]3)cc2)c1` here?
**A.** -2%

**Q.** Which inhibition does the source give for `Cc1ccc(C(=O)Cn2nc(-c3ccc(C)c(S(=O)(=O)N4CCCCC4)c3)ccc2=O)cc1` here?
**A.** -5%

**Q.** Which inhibition does the source give for `COc1ccc2c(NN=C(C)c3ccccn3)cc(C)nc2c1` here?
**A.** -5%

**Q.** With `CCCCCCCNCc1c(O)ccc2c(CNCCCCCCC)c(O)ccc12` as the compound, how does the inhibition read?
**A.** -3%

**Q.** Which inhibition does the source give for `CCOc1ccc(C(C)NC(=O)C2COc3ccccc3O2)cc1OCC` (stereo not given) here?
**A.** 1%

**Q.** For `Cc1nc(C)c(CC(=O)Nc2ccc(-c3cccc(-c4nc5ccc(C(F)(F)F)cc5[nH]4)c3)cc2)s1`, which inhibition is on record?
**A.** 1%

**Q.** For `O=S(=O)(Nc1cc2c(cc1OCCCN1CCCCC1)CCNCC2)c1ccc(-c2ccc(Cl)cc2)cc1`, which inhibition is on record?
**A.** 2%

**Q.** With `Cc1ccccc1C1CCN(C2CCC(NC(=O)c3ccc(-c4ccccn4)s3)CC2)CC1` (stereo not given) as the compound, how does the inhibition read?
**A.** -1%

**Q.** With `COc1ccc2nccc([C@@H](O)CN3CCC(NC(=O)Cn4nc(-c5ccc(C(F)(F)F)cc5)ccc4=O)CC3)c2c1` as the compound, how does the inhibition read?
**A.** -3%

**Q.** Which inhibition does the source give for `CS(=O)(=O)c1ccc(OCCCN(Cc2ccccc2C(F)(F)F)c2ccc(C#N)c(C(F)(F)F)c2)cc1` here?
**A.** -5%

**Q.** With `Cc1cc(=O)c(C2CCC(c3ccc(Cl)cc3)CC2)c(C)[nH]1` (stereo not given) as the compound, how does the inhibition read?
**A.** 0%

**Q.** Which inhibition does the source give for `COc1cc(-c2cnc(N)c(-c3nc4ccccc4[nH]3)c2)cc(OC)c1OC` here?
**A.** 7%

**Q.** For `CC1(C)N=C(N)N=C(N)N1OCCOc1ccc2ccccc2c1`, which inhibition is on record?
**A.** 5%

**Q.** With `O=C(Nc1ccc(OC2CCN(Cc3ccccc3)CC2)c(Cl)c1)c1cccs1` as the compound, how does the inhibition read?
**A.** 4%

**Q.** For `CC(=O)c1ccc(NC(=O)C2c3ccccc3C(=O)N(CC(C)C)C2c2cccs2)cc1` (stereo not given), which inhibition is on record?
**A.** -1%

**Q.** For `COc1ccc2ncc(F)c(CCN3CCC(NCc4cnc5c(c4)NC(=O)CS5)CC3)c2c1`, which inhibition is on record?
**A.** 3%

**Q.** Which inhibition does the source give for `O=C(Nc1nc(-c2ccccn2)cc2ccccc12)c1cccc(Cl)c1` here?
**A.** -3%

**Q.** Which inhibition does the source give for `CN1CCCN(Cc2cccc(-c3cccc(NC(=O)c4cccc(C#N)c4)c3)c2)CC1` here?
**A.** 2%

**Q.** Which inhibition does the source give for `OC1(Cc2ccccc2)CCN(Cc2cccc(-c3c[nH]c4nc(NC5CCCC5)ncc34)c2)CC1` here?
**A.** 4%

**Q.** For `N#Cc1ccc(NC(=O)N2CCCN(CCCCCNC(=O)/C=C/c3ccc(Cl)c(Cl)c3)CC2)cc1`, which inhibition is on record?
**A.** 0%

**Q.** For `Nc1ncc(-c2ccc(Cl)c(Cl)c2)c(N)n1`, which inhibition is on record?
**A.** -2%

**Q.** With `O=C(c1ccc(O)c(-c2cc(Cl)cc(Cl)c2)c1)N(CCO)CCO` as the compound, how does the inhibition read?
**A.** -9%

**Q.** With `CC(=O)Nc1cccc(CNCc2ccc(-c3cnc(N4CCCC(C)(C)C4)nc3)cc2)c1` as the compound, how does the inhibition read?
**A.** 0%

**Q.** Which inhibition does the source give for `Cc1ccc(/C=C/C(=O)NC2CCC(N3CCC(c4ccccc4C)CC3)CC2)cc1C` (stereo not given) here?
**A.** -3%

**Q.** With `COc1ccc(OCCCON2C(N)=NC(N)=NC2(C)C)cc1` as the compound, how does the inhibition read?
**A.** -3%

**Q.** For `O=C(NCc1cccc(Cl)c1)c1ccc(CNC2CCN(Cc3ccccc3)CC2)cc1`, which inhibition is on record?
**A.** 5%

**Q.** For `CN(C)CCOc1ccc(-c2cc(-c3ccc(Cl)c(O)c3)c(-c3ccncc3)[nH]2)cc1`, which inhibition is on record?
**A.** 5%

**Q.** Which inhibition does the source give for `Fc1ccc2nc(-c3ccc(-c4ccc(CN5CCCCC5)cc4)s3)[nH]c2c1` here?
**A.** -2%

**Q.** With `Cc1cc(N2CCC(NS(=O)(=O)c3cccc4cccnc34)CC2)nc(Nc2cccc(C#N)c2)n1` as the compound, how does the inhibition read?
**A.** -3%

**Q.** Which inhibition does the source give for `Cc1cc(NC(=O)c2cccs2)ccc1OC1CCN(Cc2ccccc2)C1` (stereo not given) here?
**A.** -1%

**Q.** With `Oc1ccc2[nH]c(-c3ccc(F)cc3F)nc2c1CN1CCC(O)(c2ccccc2)CC1` as the compound, how does the inhibition read?
**A.** -2%

**Q.** With `COc1cccc(NC(=O)[C@H](C(C)C)n2c(=O)[nH]c3ccccc3c2=O)c1` as the compound, how does the inhibition read?
**A.** -1%

System: not listed separately
Assay: inhibition of 3D7 malaria parasite growth – strain 3D7 (AID 2306);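 note: 0% = DMSO wells and 100% = chloroquine plus artemisinin control wells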
Details: P. falciparum 3D7 erythrocytic growth, LDH absorbance, 72 h; at 2 µM; hits give high values

**Q.** For `COc1ccccc1C1CCN(C2CCC(NC(=O)/C=C/c3cc(F)cc(C(F)(F)F)c3)CC2)CC1` (stereo not given), which growth inhibition is on record?
**A.** 98% (active)

**Q.** Which growth inhibition does the source give for `Cc1ccc(Nc2nccc(NCC(O)c3cccc(F)c3)n2)cc1` (stereo not given) here?
**A.** 95% (active)

**Q.** For `Cc1cccc2[nH]c(-c3ccc(-c4cccc(CN5CCN(c6ccc(C#N)cn6)CC5)c4)s3)nc12`, which growth inhibition is on record?
**A.** 85% (active)

**Q.** Which growth inhibition does the source give for `Cc1ccc(NC(=O)NC2CCN(CCCCCNC(=O)/C=C/c3ccc(Cl)c(Cl)c3)CC2)cc1` here?
**A.** 102% (active)

**Q.** With `NC(=Nc1nc(-c2ccccn2)cc2ccccc12)c1cccc(Cl)c1` as the compound, how does the growth inhibition read?
**A.** 101% (active)

**Q.** For `CCC1CN2CCc3c([nH]c4ccccc34)C2CC1CC1=NCCc2c1[nH]c1ccc(OC)cc21` (stereo not given), which growth inhibition is on record?
**A.** 101% (active)

**Q.** Which growth inhibition does the source give for `Cn1c(N)c(C(=O)CSc2nnc(-c3cccs3)n2Cc2ccccc2)c(=O)n(C)c1=O` here?
**A.** 85% (active)

**Q.** Which growth inhibition does the source give for `Cc1cc(NC(=O)c2coc3cc(F)c(N4C[C@@H](C)N(C)[C@@H](C)C4)cc23)cnc1-c1ccc(C#N)cc1` here?
**A.** 99% (active)

**Q.** Which growth inhibition does the source give for `N#Cc1cccc(C(=O)Nc2ccc(-c3nc4ccccc4[nH]3)cc2)c1` here?
**A.** 91% (active)

**Q.** With `Cc1ccc(C(=O)Cn2nc(-c3ccc(C)c(S(=O)(=O)N4CCCCC4)c3)ccc2=O)cc1` as the compound, how does the growth inhibition read?
**A.** 99% (active)

**Q.** For `COc1ccc2c(NN=C(C)c3ccccn3)cc(C)nc2c1`, which growth inhibition is on record?
**A.** 102% (active)

**Q.** Which growth inhibition does the source give for `CCCCCCCNCc1c(O)ccc2c(CNCCCCCCC)c(O)ccc12` here?
**A.** 100% (active)

**Q.** Which growth inhibition does the source give for `CCOc1ccc(C(C)NC(=O)C2COc3ccccc3O2)cc1OCC` (stereo not given) here?
**A.** 101% (active)

**Q.** For `Cc1nc(C)c(CC(=O)Nc2ccc(-c3cccc(-c4nc5ccc(C(F)(F)F)cc5[nH]4)c3)cc2)s1`, which growth inhibition is on record?
**A.** 86% (active)

**Q.** With `O=S(=O)(Nc1cc2c(cc1OCCCN1CCCCC1)CCNCC2)c1ccc(-c2ccc(Cl)cc2)cc1` as the compound, how does the growth inhibition read?
**A.** 100% (active)

**Q.** With `Cc1ccccc1C1CCN(C2CCC(NC(=O)c3ccc(-c4ccccn4)s3)CC2)CC1` (stereo not given) as the compound, how does the growth inhibition read?
**A.** 87% (active)

**Q.** Which growth inhibition does the source give for `COc1ccc2nccc([C@@H](O)CN3CCC(NC(=O)Cn4nc(-c5ccc(C(F)(F)F)cc5)ccc4=O)CC3)c2c1` here?
**A.** 100% (active)

**Q.** For `CS(=O)(=O)c1ccc(OCCCN(Cc2ccccc2C(F)(F)F)c2ccc(C#N)c(C(F)(F)F)c2)cc1`, which growth inhibition is on record?
**A.** 94% (active)

**Q.** For `Cc1cc(=O)c(C2CCC(c3ccc(Cl)cc3)CC2)c(C)[nH]1` (stereo not given), which growth inhibition is on record?
**A.** 88% (active)

**Q.** For `COc1cc(-c2cnc(N)c(-c3nc4ccccc4[nH]3)c2)cc(OC)c1OC`, which growth inhibition is on record?
**A.** 101% (active)

**Q.** Which growth inhibition does the source give for `CC1(C)N=C(N)N=C(N)N1OCCOc1ccc2ccccc2c1` here?
**A.** 93% (active)

**Q.** For `O=C(Nc1ccc(OC2CCN(Cc3ccccc3)CC2)c(Cl)c1)c1cccs1`, which growth inhibition is on record?
**A.** 96% (active)

**Q.** Which growth inhibition does the source give for `CC(=O)c1ccc(NC(=O)C2c3ccccc3C(=O)N(CC(C)C)C2c2cccs2)cc1` (stereo not given) here?
**A.** 99% (active)

**Q.** For `COc1ccc2ncc(F)c(CCN3CCC(NCc4cnc5c(c4)NC(=O)CS5)CC3)c2c1`, which growth inhibition is on record?
**A.** 99% (active)

**Q.** For `O=C(Nc1nc(-c2ccccn2)cc2ccccc12)c1cccc(Cl)c1`, which growth inhibition is on record?
**A.** 96% (active)

**Q.** Which growth inhibition does the source give for `CN1CCCN(Cc2cccc(-c3cccc(NC(=O)c4cccc(C#N)c4)c3)c2)CC1` here?
**A.** 95% (active)

**Q.** For `OC1(Cc2ccccc2)CCN(Cc2cccc(-c3c[nH]c4nc(NC5CCCC5)ncc34)c2)CC1`, which growth inhibition is on record?
**A.** 96% (active)

**Q.** Which growth inhibition does the source give for `N#Cc1ccc(NC(=O)N2CCCN(CCCCCNC(=O)/C=C/c3ccc(Cl)c(Cl)c3)CC2)cc1` here?
**A.** 100% (active)

**Q.** Which growth inhibition does the source give for `Nc1ncc(-c2ccc(Cl)c(Cl)c2)c(N)n1` here?
**A.** 94% (active)

**Q.** Which growth inhibition does the source give for `O=C(c1ccc(O)c(-c2cc(Cl)cc(Cl)c2)c1)N(CCO)CCO` here?
**A.** 94% (active)

**Q.** With `CC(=O)Nc1cccc(CNCc2ccc(-c3cnc(N4CCCC(C)(C)C4)nc3)cc2)c1` as the compound, how does the growth inhibition read?
**A.** 93% (active)

**Q.** Which growth inhibition does the source give for `Cc1ccc(/C=C/C(=O)NC2CCC(N3CCC(c4ccccc4C)CC3)CC2)cc1C` (stereo not given) here?
**A.** 100% (active)

**Q.** With `COc1ccc(OCCCON2C(N)=NC(N)=NC2(C)C)cc1` as the compound, how does the growth inhibition read?
**A.** 97% (active)

**Q.** Which growth inhibition does the source give for `O=C(NCc1cccc(Cl)c1)c1ccc(CNC2CCN(Cc3ccccc3)CC2)cc1` here?
**A.** 100% (active)

**Q.** With `CN(C)CCOc1ccc(-c2cc(-c3ccc(Cl)c(O)c3)c(-c3ccncc3)[nH]2)cc1` as the compound, how does the growth inhibition read?
**A.** 98% (active)

**Q.** For `Fc1ccc2nc(-c3ccc(-c4ccc(CN5CCCCC5)cc4)s3)[nH]c2c1`, which growth inhibition is on record?
**A.** 92% (active)

**Q.** With `Cc1cc(N2CCC(NS(=O)(=O)c3cccc4cccnc34)CC2)nc(Nc2cccc(C#N)c2)n1` as the compound, how does the growth inhibition read?
**A.** 98% (active)

**Q.** For `Cc1cc(NC(=O)c2cccs2)ccc1OC1CCN(Cc2ccccc2)C1` (stereo not given), which growth inhibition is on record?
**A.** 84% (active)

**Q.** Which growth inhibition does the source give for `Oc1ccc2[nH]c(-c3ccc(F)cc3F)nc2c1CN1CCC(O)(c2ccccc2)CC1` here?
**A.** 96% (active)

**Q.** For `COc1cccc(NC(=O)[C@H](C(C)C)n2c(=O)[nH]c3ccccc3c2=O)c1`, which growth inhibition is on record?
**A.** 101% (active)
